Data taken from the supplement of paper PMC10127200.
Counter-ions that a name gives are not always drawn.

Experiments:
Assay in all cases: Euclidean distance of Cell Painting phenotypic profile (signed KS, 77 features) to DMSO centroid (dimensionless distance); 5 or 10 uM (library dependent); higher = stronger phenotypic change vs DMSO (phenoactivity)
Details in all cases: 48 h
[1] = system: 786-O
Summary of the method: (§1)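 Phenoactivity is computed as Euclidean distance to the median vehicle profile. The profiles, drawn from 77 Harmony features scored as signed Kolmogorov-Smirnov statistics versus same-plate vehicle wells, were corrected for plate position, correlation-weighted and replicate-averaged at the top dose. Stained cells were imaged confocally at 20X (9 fields/well) after 48 h with library compounds at 10 or 5 uM, 0.1% DMSO final, in five cancer lines and a healthy fibroblast line.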

[2] = system: A549
Summary of the method: as §1

[3] = system: DU145
Summary of the method: as §1

[4] = system: FB
Summary of the method: as §1

[5] = system: HEPG2
Summary of the method: as §1

[6] = system: OVCAR4
Summary of the method: as §1

SMILES	Euclidean distance [1]	Euclidean distance [2]	Euclidean distance [3]	Euclidean distance [4]	Euclidean distance [5]	Euclidean distance [6]
NS(=O)(=O)c1cc(C(=O)O)c(NCc2ccco2)cc1Cl [Furosemide]	1.62	0.823	1.83	1.25	0.788	0.747
COc1cnc(NS(=O)(=O)c2ccc(N)cc2)nc1 [Sulfameter]	1.33	1.11	0.768	1.28	1.49	1.5
Cc1ccccc1OCC(O)CO (stereo unspecified) [Mephenesin]	0.824	0.804	0.895	1.13	0.549	1.86
CO[C@H]1C[C@@H]2CC[C@@H](C)[C@@](O)(O2)C(=O)C(=O)N2CCCC[C@H]2C(=O)O[C@H]([C@H](C)C[C@@H]2CC[C@@H](O)[C@H](OC)C2)CC(=O)[C@H](C)/C=C(\C)[C@@H](O)[C@@H](OC)C(=O)[C@H](C)C[C@H](C)/C=C/C=C/C=C/1C [Rapamycin (Sirolimus)]	2.74	1.97	1.21	3.07	1.86	2.1
CC(=O)O[C@H]1C[C@@]2(C)[C@@H](C[C@@H](O)[C@H]3[C@@]4(C)CC[C@@H](O)[C@@H](C)[C@@H]4CC[C@@]32C)/C1=C(\CCC=C(C)C)C(=O)O [Fusidine]	0.63	0.807	0.822	0.84	0.634	1.3
C[C@H]1NCc2cc(-c3ccc4c(=O)c(C(=O)O)cn(C5CC5)c4c3OC(F)F)ccc21 [Garenoxacin]	0.629	0.876	0.678	1.54	0.463	1.08
CC(C)Cc1ccc(C(C)C(=O)O)cc1 (stereo unspecified) [Ibuprofen Lysine]	1.27	0.944	1.68	0.93	1.17	1.07
C[C@](N)(Cc1ccc(O)c(O)c1)C(=O)O [Methyldopa]	1.49	0.734	1.09	0.909	0.55	0.729
O=C(Nc1ccncc1)c1cc([N+](=O)[O-])ccc1Cl	1.2	0.794	2.19	0.879	1.09	2.04
CC(C)COc1ccc(CNC(=O)N(Cc2ccc(F)cc2)C2CCN(C)CC2)cc1 [Pimavanserin]	4.02	4.29	3	5.4	5.24	3.47
Nc1cc(Cl)c(N=C2NCCN2)c(Cl)c1 [Apraclonidine HCl]	0.986	1.57	0.828	1.25	0.638	2
